# DT40 TDP1 CPT = qHTS for Inhibitors of human tyrosyl-DNA phosphodiesterase 1 (TDP1): qHTS in cells in presence of CPT; chicken DT40 Tdp1-/-;hTDP1 cells + 20 nM CPT, ATP luminescence, 48 h; 12% of 420,000 active; Potency, µM (series often up to 46.2 µM), hits mostly inhibitors; AID 686979, 2013; also: nearly all actives have a fitted effect of over 55% in size
#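 Chicken DT40 Tdp1-/- cells complemented with human TDP1, 400 cells/well, exposed to compounds plus 20 nM camptothecin for at least 48 h at 37 C; viability read as ATP content by CellTiter-Glo luminescence.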
# IL1B secr inh = qHTS for Inhibitors of Inflammasome Signaling: IL-1-beta AlphaLISA Primary Screen | THP-1 LPS/ATP IL-1B secretion, AlphaLISA, 16 h; stronger effect = lower value | AID 743279, 2014 | activity change, % at 57.5 µM | 4.7% of 360,000 active; in the data active = activity change below about -50%; inconclusive = mostly about -30% to -49%
#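 THP-1 cells pretreated 1 hr with compounds (up to 57.5 uM final), then stimulated with LPS (250 ng/mL final) plus ATP (1.25 mM final); secreted IL-1B measured by AlphaLISA after 16 hr, decreased signal indicating inhibition.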
# TDP1 cell noCPT = qHTS for Inhibitors of human tyrosyl-DNA phosphodiesterase 1 (TDP1): qHTS in cells in absence of CPT | 15% of 420,000 active | Potency, µM (titrated, usually from 46.2 µM), actives largely listed as inhibitors | DT40 Tdp1-/- hTDP1 cells, no CPT, ATP luminescence, 48 h | AID 686978, 2013; also: nearly all actives have a fitted effect of over 55% in size
#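 Seeded 400 DT40-hTDP1 cells/well (vehicle DMSO, no 20 nM CPT); pinned compounds; ≥48 hr at 37 °C; CellTiter-Glo luminescence as viability measure.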
# HT1080NT lethal = qHTS for induction of synthetic lethality in tumor cells producing 2HG: qHTS for the HT-1080-NT fibrosarcoma cell line. HT-1080-NT fibrosarcoma viability, CellTiter-Glo ATP luminescence, 48 h. 1.6% of 360,000 active. Potency, µM (highest dose often 46.1 µM), usual class: cytotoxic;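 also: NT is the 2HG producing partner of a matched IDH1 knockdown line; nearly all actives have a fitted effect of over 55% in size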
#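 Viability by CellTiter-Glo luminescence after 48 h compound exposure at 37C of HT-1080-NT cells (750/well, RPMI, 5% FBS). % activity scaled between DMSO wells and medium-only wells, then curve-fitted and categorized by curve class.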
# HT1080 IDH1KD tx = qHTS for induction of synthetic lethality in tumor cells producing 2HG: qHTS for the HT-1080-IDH1KD cell line. Potency, µM (top dose mostly 46.1 µM), actives largely listed as cytotoxic. 2% of 360,000 active. HT-1080 IDH1 knockdown viability, ATP luminescence, 48 h. AID 686971, 2013
#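 % activity derives from luminescence (CellTiter-Glo), normalised to DMSO and no-cell wells. HT-1080-IDH1KD cells, 750/well, had 48 h compound exposure at 37 °C.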
# Hits are given with their value; . = inactive; ? = inconclusive; / = no result given; ! = not active in a repeat; [ ] = dose if it differs, or a comment. Only some compounds are listed: those with a hit (about 19% of all), similar ones and a draw of the others. Unless noted, calls follow the shape of the dose curve; as a rule, active = well fitted curve in the direction sought with a large enough effect; inconclusive = small, poorly fitted or top-dose-only effect, or another doubt; inactive = no such curve, though single readings can be large; an effect the other way counts as inactive or inconclusive.
SMILES,DT40 TDP1 CPT,IL1B secr inh,TDP1 cell noCPT,HT1080NT lethal,HT1080 IDH1KD tx
COC(=O)C[C@@H]1C=C[C@@H](NC(C)=O)[C@@H](CO)O1,.,.,.,.,.
O=C(Cn1cc(S(=O)(=O)Cc2cccc([N+](=O)[O-])c2)c2ccccc21)N1CCOCC1,.,.,.,.,.
O=C(Nc1ccccc1F)c1cnn2c1NC(=C1CC1)C=C2C(F)F,.,/,.,.,.
CCCCN(C)CCNC(=O)c1cn(C)c(=O)c2c1c1ccccc1n2C,.,.,.,.,.
Cc1ccc(CNC(=O)C(=O)NCC(c2cccnc2)N2CCN(c3ccccc3F)CC2)cc1 (configuration not stated),13µM,/,5.8µM,/,/
COc1ccc(NC(=O)c2c3c(nc4ccccc24)CCN(Cc2ccccc2)C3)c(OC)c1,16.4µM,.,?,.,.
O=C1C2CCCN2C(=O)N1CCCN1CCN(c2cccc(Br)c2)CC1 (configuration not stated),.,.,?,.,.
COCCSc1ccccc1C(=O)Nc1ccc(Cl)cc1,?,?,?,.,.
COc1ccccc1/C=C/c1nc2ccccc2o1,.,/,.,/,/
O=[N+]([O-])O[C@@H]1CO[C@H]2[C@@H]1OC[C@@H]2O,.,/,.,/,/
COc1ccccc1CNC(=O)CCc1nc2ccccc2c(=O)[nH]1,.,.,.,.,.
CCN(CC)Cc1ccccc1CNC(=O)c1cccc(S(=O)(=O)Nc2ccc3c(c2)OCO3)c1,?,.,.,.[9.24 µM],.
Nc1nc(COC(=O)c2ccc3c(c2)OCCO3)nc(Nc2ccccc2)n1,.,.,?,.,.
COc1ccc(NC(=O)C2Cc3c(-c4cccc(C(C)=O)c4)ccnc3O2)cc1 (configuration not stated),2.3µM,.,2.9µM,?,1.8µM
COc1cc(C2C(c3ccccc3)C(c3cc(OC)cc(=O)o3)C2c2ccccc2)oc(=O)c1 (configuration not stated),?,?,?,.,.
CCCCn1nnnc1C(c1cc2ccccc2o1)N1CCN(C(=O)OC(C)(C)C)CC1 (configuration not stated),?,.,?,?,.
Cc1noc(C)c1COc1ccc(C(=O)NNC(=O)c2ccccc2O)cc1,?,.,16µM,?,?
CCS(=O)(=O)c1ccc(OC)c(N=Nc2ccc(O)c3ncccc23)c1,?,.,?,?,8.2µM
CCOC(=O)c1c(S(=O)(=O)N2CCCC(C(=O)N3CCN(c4ccc(F)cc4)CC3)C2)c(C)n(C)c1C (configuration not stated),23.1µM,/,?,/,/
COc1ccc(OC)c(Nc2c3ccccc3nc3ccccc23)c1,5.2µM,-84,6.5µM,5.8µM,4.6µM
Cc1ccccc1-c1nc(CN2CCC(C(=O)NC3CCN(Cc4ccccc4)CC3)CC2)c(C)o1,21µM,.,?,.,.
O=c1c2ccccc2nc(/C=C/c2cccc3ccccc23)n1-c1ccc(F)cc1F,23µM,/,?,/,/
C=Cn1cc[n+](CC(=O)c2ccc(-c3ccccc3)cc2)c1,3.26µM,?,2.31µM,.,.
Cc1cc2ccccc2cn1,.,/,.,/,/
Cc1nc(-c2ccccc2)nc(-c2ccccc2)n1,.,.,.,.,.
O=C(O)C1CCCN(S(=O)(=O)c2ccccc2)C1 (configuration not stated),.,.,.,.,.
CCOc1cccc(CN2CCC(CCC(=O)NC3CC3)CC2)c1O,.,.,.,.,.
COc1ccc(NC(=O)CN2CCCCC2)c([N+](=O)[O-])c1,13µM,?,12.6µM,.,.
